This note sets out measurements from PubChem BioAssay AID652208 (Broad Institute, 2013).

Potency and affinity values are given separately. Calls of active or inactive are those of the source.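 Rule for the calls: active = Loss of cell signal with fitted half-effect dose at or below twice the top valid tested dose; inconclusive = Poor fit, or flat fit from -70 to -30 percent; inactive = Half-effect above limit, rising signal, or flat within 30 percent.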

This test can be described thus: HEK293T cell cytotoxicity, dose response, cytotoxicity control for HIV Vif inhibitor project, cherry-picks (AID 652208).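 Note: 0% = median neutral control wells and -100% = median staurosporine control wells.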 The conditions noted are these: HEK293T viability, CellTiter-Glo luminescence, 24 h; series mostly up to 26 µM; activity change, negative = cytotoxicity: at the top concentration. Background: ATP-based viability assays read luminescence as a measure of living cells.
For the compound `CN(C)c1ccc(C(O)Cc2nc3ccccc3n2C)cc1` (configuration not stated), the “activity change, negative = cytotoxicity” value is -0.368% (inactive).

For `CN(Cc1ccccc1)C(=O)CCC1CCN(C(=O)c2ccco2)CC1`, the “activity change, negative = cytotoxicity” value was -3.47% (inactive).

Take `COc1ccc(-c2nnc(SCC(=O)N3CCCc4ccccc43)o2)cc1OC`: the “activity change, negative = cytotoxicity” value is -13.4% (inactive).

Consider `O=C(CSc1nnc(CNc2ccc(F)cc2)o1)c1ccccc1`, for which the “activity change, negative = cytotoxicity” value is 4.08% (inactive).

Consider `COc1ccc(C(=O)NCc2oc(-c3ccccc3)cc2C(=O)O)cc1`, for which the “activity change, negative = cytotoxicity” value is 5.02% (inactive).

Consider `Oc1ccc(-c2nc(-c3ccc(O)c(O)c3)cs2)cc1`, for which the “activity change, negative = cytotoxicity” value was 1.6% (inactive).

In the case of `COc1ccccc1NC(=O)c1ccccc1NC(=O)c1ccccn1`, the “activity change, negative = cytotoxicity” value is -11.9% (inactive).

For the compound `COc1ccc(CNC(=O)COC(=O)c2cc(S(=O)(=O)N3CCOCC3)ccc2O)cc1OC`, the “activity change, negative = cytotoxicity” value is -4.34% (inactive).

As for `O=C1/C(=C/c2ccc(N3CCCC3)cc2)NC(=S)N1C1CC1`, the “activity change, negative = cytotoxicity” value is 3.52% (inactive).

For the compound `COc1cc(CNCc2ccccc2)c(Br)cc1OC1CCCC1`, the “activity change, negative = cytotoxicity” value was -16.3% (inactive).

`COc1ccc(-c2nc(CS(=O)(=O)CC(=O)NCCc3ccccc3)c(C)o2)cc1`: the “activity change, negative = cytotoxicity” value is -6.93% (inactive).

Regarding `COc1cccc(N2CCN(S(=O)(=O)c3cc4c(cc3C)N(C)CCO4)CC2)c1`, the “activity change, negative = cytotoxicity” value is -2.23% (inactive).

For the compound `Cc1cc(-c2nnc(SCC(=O)c3ccc(Cl)cc3)o2)no1`, the “activity change, negative = cytotoxicity” value was -6.3% (inactive).

As for `COc1cccc(NC(=O)CSc2nnc(Cc3ccc(OC)c(OC)c3)o2)c1`, the “activity change, negative = cytotoxicity” value is 8.72% (inactive).

With `O=C(c1cc(COc2cccc3cccnc23)on1)N1CCC[C@H]1CO`, the “activity change, negative = cytotoxicity” value was 15.7% (inactive).

On to `COc1ccc(CN2C3CCC2CC(NC(=O)c2cc(OC)c(OC)c(OC)c2)C3)cc1` (configuration not stated), for which the “activity change, negative = cytotoxicity” value is -11.2% (inactive).

Consider `COc1cc(/C=C/C(=O)OCC(=O)N2CCCc3ccccc32)ccc1O`, for which the “activity change, negative = cytotoxicity” value is 1.29% (inactive).

Regarding `COc1cc(C(C)=O)ccc1OCC(=O)NCC1(N2CCCCC2)CCCCC1`, the “activity change, negative = cytotoxicity” value is -8.55% (inactive).

In the case of `COc1ccc(Br)cc1C(=O)Nc1ccc(N2CCCC2)cc1`, the “activity change, negative = cytotoxicity” value was -15.1% (inactive).

For `FC(F)(F)c1nnc2c3ccccc3c(Cl)nn12`, the “activity change, negative = cytotoxicity” value was -19.8% (inactive).

As for `COc1ccc([C@H]2CC(=O)C=C(c3cc4ccccc4s3)C2)cc1`, the “activity change, negative = cytotoxicity” value was -12.1% (inactive).

For `O=C(c1ccc2c(c1)OCO2)N(CC1CCCO1)C1(C(=O)NC2CCCC2)CCCCC1` (configuration not stated), the “activity change, negative = cytotoxicity” value is -18.2% (inactive).

As to `C/C=C/c1ccc(OCCNCc2ccccc2)c(OC)c1`, the “activity change, negative = cytotoxicity” value is 0.443% (inactive).

As to `CCCCOc1cccc2c(=O)n(CC(=O)Nc3ccc4c(c3)OCCO4)ccc12`, the “activity change, negative = cytotoxicity” value was 6.23% (inactive).

As for `O=C(CCCCCn1c(=S)[nH]c2ccc(N3CCOCC3)cc2c1=O)NCc1ccccc1Cl`, the “activity change, negative = cytotoxicity” value is -15.5% (inactive).

Consider `O=S(=O)(Nn1cnnc1)c1ccccc1`, for which the “activity change, negative = cytotoxicity” value was 6.03% (inactive).

Consider `COc1ccc(N=C2NC(=O)S/C2=C\c2ccc(N(C)C)cc2)cc1`, for which the “activity change, negative = cytotoxicity” value was -5.14% (inactive).

Consider `O=c1sc(N2CCN(c3ccc(F)cc3)CC2)nc2ccsc12`, for which the “activity change, negative = cytotoxicity” value is -4.85% (inactive).

On to `COc1ccc(OC)c(NC(=O)c2nc(-c3ccccc3)oc2C)c1`, for which the “activity change, negative = cytotoxicity” value was -7.11% (inactive).

For the compound `O=c1[nH]c(=O)n(Cc2ccco2)c2c1C(C(F)(F)F)(C(F)(F)F)N=C(c1ccco1)N2`, the “activity change, negative = cytotoxicity” value is -3.38% (inactive).

On to `O=C(Cn1c(=O)oc2cc(S(=O)(=O)N3CCCCC3)ccc21)N1CCc2ccccc21`, for which the “activity change, negative = cytotoxicity” value was -4.05% (inactive).

On to `COc1cc(-c2cnc3c(NC=O)cc(-c4ccccc4Cl)cn23)cc(OC)c1OC`, for which the “activity change, negative = cytotoxicity” value was -15% (inactive).

On to `CCCCCCn1c(N(CC)CC)nc2c1c(=O)[nH]c(=O)n2C`, for which the “activity change, negative = cytotoxicity” value is -0.206% (inactive).

As to `COc1ccc(CC(=O)Nc2ccc(-c3noc(-c4cc(OC)c(OC)c(OC)c4)n3)cc2)cc1`, the “activity change, negative = cytotoxicity” value is 0.981% (inactive).

As to `CCCn1c(=N)c(C(=O)NCc2ccc3c(c2)OCO3)cc2c(=O)n3cccc(C)c3nc21`, the “activity change, negative = cytotoxicity” value is -9.2% (inactive).

Regarding `O=C(CSc1ncccn1)NC(=O)Nc1ccc2c(c1)OCCO2`, the “activity change, negative = cytotoxicity” value is -4.69% (inactive).

Turning to `COc1ccc2c(CC(=O)Nc3ccccc3OC)coc2c1`, the “activity change, negative = cytotoxicity” value was -3.21% (inactive).
